Common to all, as to assay type: functional
In assay [1] the target is Solute carrier family 2, facilitated glucose transporter member 1 (Homo sapiens) (UniProt P11166). The experiment in a line: ST_JUDE_LEISH: Cytotoxicity at 2uM final concentration against transgenic Leishmania Mexicana promastigotes LmGLUT1 that are glucose transport deficient and complemented with the human glucose transporter GLUT1. Activity is measured by DNA content using SYBR green in vitro.

The target of assay [2] is Hexose transporter 1 (Plasmodium falciparum) (UniProt O97467). Nature of the assay: ST_JUDE_LEISH: Cytotoxicity at 2uM final concentration against transgenic Leishmania Mexicana promastigotes LmPfHT that are glucose transport deficient and complemented with the Plasmodium falciparum hexose transporter. Activity is measured by DNA content using SYBR green in vitro.
In assay [3] the target is Glucose transporter (Leishmania mexicana) (UniProt O61059). Nature of the assay: ST_JUDE_LEISH: Cytotoxicity at 2uM final concentration against transgenic Leishmania Mexicana promastigotes LmGT2 that are glucose transport deficient and complemented with the L. Mexicana glucose transporter 2. Activity is measured by DNA content using SYBR green in vitro.

Chain of Solute carrier family 2, facilitated glucose transporter member 1 (Homo sapiens) (P11166 whole entry): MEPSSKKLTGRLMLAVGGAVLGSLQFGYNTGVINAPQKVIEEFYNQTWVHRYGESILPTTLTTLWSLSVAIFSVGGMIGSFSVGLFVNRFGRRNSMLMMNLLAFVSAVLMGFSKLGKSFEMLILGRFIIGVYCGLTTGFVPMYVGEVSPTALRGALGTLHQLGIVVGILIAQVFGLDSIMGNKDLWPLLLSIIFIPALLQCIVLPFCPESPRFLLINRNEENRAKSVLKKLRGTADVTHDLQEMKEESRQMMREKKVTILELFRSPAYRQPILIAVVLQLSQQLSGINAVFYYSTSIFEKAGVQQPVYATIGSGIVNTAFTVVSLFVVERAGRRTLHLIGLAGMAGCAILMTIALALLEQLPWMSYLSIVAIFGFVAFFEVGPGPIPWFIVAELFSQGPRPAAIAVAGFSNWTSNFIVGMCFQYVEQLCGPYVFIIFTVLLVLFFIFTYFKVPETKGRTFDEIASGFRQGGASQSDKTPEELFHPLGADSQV

For `CCOC(=O)c1ccc(NC(=O)Nc2cccc(-c3cccc(-c4nc5ccccc5[nH]4)c3)c2)cc1`, the inhibition in assay [1] stood at 10.4%; in assay [2] it was 7.84%; in assay [3], 8.27%.

Turning to `O=C(CCc1c[nH]cn1)Nc1cccc(-c2ccc(-c3nc4cc(F)ccc4[nH]3)cc2)c1`, the inhibition in assay [1] came out at 16.3%; in assay [2] it was 13.1%; in assay [3], 16.6%.

Take `Cc1ccc2c(=NN=Cc3ccc(N(C)C)cc3)cc(C)[nH]c2c1`: the figures for the inhibition in assay [1], in assay [2] and in assay [3] were 1.24%, 2.71% and -5.38%, respectively.

As for `COc1ccccc1C(=O)Nc1ccc(Nc2nc(C)cc(N(C)C)n2)cc1`, the inhibition was 7.13% in assay [1], 18.3% in assay [2] and 5.83% in assay [3].

With `c1cc(CN2CCCCC2)cc(-c2csc(-c3nc4ccccc4[nH]3)c2)c1`, the results for the inhibition in assay [1], in assay [2] and in assay [3] were 5.65%, 4.57% and 2.67%, respectively.

For `O=[N+]([O-])c1cccc(CNC2CCN(Cc3ccc(Cl)c(Cl)c3)CC2)c1`, the inhibition was 7.37% in assay [1], 4.47% in assay [2] and 7.35% in assay [3].

Take `Fc1ccc(-c2cc(NCCCn3ccnc3)nc(-c3cccnc3)n2)cc1`: the inhibition in assay [1] amounted to 1.99%; in assay [2], 0.82%; in assay [3] it was 2.67%.

As for `Cc1cc(C)n2nc(C(=O)Nc3cc(C(F)(F)F)ccc3N3CCOCC3)nc2n1`, the inhibition in assay [1] is 3%; in assay [2], 2.82%; in assay [3] it was 3.81%.

For the compound `CS(=O)(=O)N1CC2(CCN(CCC(NC(=O)/C=C/c3ccccc3)c3ccc(Cl)c(Cl)c3)CC2)c2ccccc21` (stereo unspecified), the inhibition turned out to be 2.11% in assay [1], 0.3% in assay [2] and 1.25% in assay [3].

Take `CN1CC[C@@H](Oc2cc(NC(=O)Nc3ccc(Cl)c(C(F)(F)F)c3)ccc2Cl)C1`: the inhibition in assay [1] worked out at 0.88%; in assay [2], 0.12%; in assay [3] it was 0.51%.

On to `O=C(CC(=O)C(F)(F)F)c1ccccc1[N+](=O)[O-]`, for which the inhibition was 0.17% in assay [1], 3.36% in assay [2] and -1.14% in assay [3].

As to `CN1CCN(CCCN(Cc2csc(-c3ccc(CNCc4ccccc4)cc3)n2)S(=O)(=O)c2ccc(F)cc2)CC1`, the inhibition was determined as 14.9% in assay [1], 17.1% in assay [2] and 10.1% in assay [3].

On to `OC(CNCc1ccccc1Oc1ccccc1)c1cc(Br)cs1` (stereo unspecified), for which the inhibition is 4.37% in assay [1], 3.03% in assay [2] and 3.26% in assay [3].

Consider `O=C(Nc1ccc(Br)cc1)N(CCN1CCOCC1)CC(O)COCc1ccc(F)cc1` (stereo unspecified), for which the results for the inhibition in assay [1], in assay [2] and in assay [3] were 1.97%, 1% and -8.93%, respectively.

Turning to `CC(O)c1cccc(-c2ccc(Nc3ccnc4cc(-c5nccs5)ccc34)cc2)c1` (stereo unspecified), the inhibition in assay [1] worked out at 4.55%; in assay [2], 4.09%; in assay [3], 4.15%.

`Cc1cccc(S(=O)(=O)Nc2cccc(CCN3CCC(N4CCCCC4)CC3)c2)c1`: the inhibition in assay [1] is 3.99%; in assay [2], -1.11%; in assay [3], 0.97%.

In the case of `O=C(Nc1ccsc1)Nc1cccc(-c2cccc(-c3nc4cc(C(F)(F)F)ccc4[nH]3)c2)c1`, the values for the inhibition in assay [1], in assay [2] and in assay [3] were -1.45%, 1.47% and 1.55%, respectively.

On to `CCN(CC)C(=O)C1CCCN(C(=O)Nc2cc(C(F)(F)F)cc(C(F)(F)F)c2)C1` (stereo unspecified), for which the inhibition was 0.66% in assay [1], 0.55% in assay [2] and -2.05% in assay [3].

With `O=C(c1ccc([N+](=O)[O-])o1)N1CCC(c2cn(Cc3cccc(F)c3)c3ccccc23)CC1`, the results for the inhibition in assay [1], in assay [2] and in assay [3] were 50.1%, 50.9% and 10.2%, respectively.

As to `COc1ccc(NC(=O)Nc2cccc(-c3cccc(-c4nc5cccc(C)c5[nH]4)c3)c2)cc1`, the inhibition is -1.25% in assay [1], -0.57% in assay [2] and -1.79% in assay [3].

For the compound `Cc1ccc(CON2C(N)=NC(N)=NC2(C)C)c(Cl)c1.Cc1ccc(CON2C(N)=NC(N)=NC2(C)C)cc1Cl`, the inhibition in assay [1] came to 2.94%; in assay [2], 4.84%; in assay [3] it was 1%.

With `O=C(Nc1cccc(CN2CCCN(Cc3cccc(Cl)c3)CC2)c1)c1ccc(Cl)c(Cl)c1`, the inhibition in assay [1] was 1.69%; in assay [2] it was 1.9%; in assay [3], 4.28%.

Regarding `CC(C)Cc1nc(N2CCOCC2)c2nnn(Cc3ccccc3)c2n1`, the inhibition in assay [1] turned out to be 3.23%; in assay [2], 1.31%; in assay [3] it was 1.84%.

Consider `Cc1cc(C)c2cc(CNCCCNc3nc4ccccc4[nH]3)[nH]c2c1`, for which the inhibition in assay [1] was found to be 1.11%; in assay [2], 0.15%; in assay [3] it was 2.91%.

In the case of `O=C(NC1CC1)c1ccc(Cn2c(SCc3cccc(Cl)c3)nc3ccccc3c2=O)cc1`, the results for the inhibition in assay [1], in assay [2] and in assay [3] were 0.42%, -0.54% and -1.07%, respectively.

Regarding `COc1cc(C)c(C(O)CNC(C)CCc2ccccc2)cc1C` (stereo unspecified), the inhibition is 2.16% in assay [1], 2.83% in assay [2] and -0.47% in assay [3].

For the compound `COc1cc(OC)c(OC)cc1CN1CCC2(CC1)CN(Cc1ccc(Cl)c(Cl)c1)C(=O)O2`, the inhibition in assay [1] turned out to be 10.3%; in assay [2], 9.41%; in assay [3] it was 8.16%.

For the compound `N#Cc1cncc(-c2nc3c(N4CCC(Cc5ccccc5)CC4)cccc3n2CCNCc2ccccc2)c1`, the inhibition came out at 5.27% in assay [1], 4.45% in assay [2] and 6.16% in assay [3].

As to `O=C(Nc1ccc(S(=O)(=O)NCCCN2CCOCC2)cc1)c1cc(-c2ccccc2)[nH]n1`, the inhibition came to 1.2% in assay [1], 1.66% in assay [2] and 5.52% in assay [3].

With `COc1cccc(-c2ccc(C(=O)NC3CCN(Cc4ccc(C(C)(C)C)cc4)CC3)s2)c1`, the inhibition in assay [1] was 0.02%; in assay [2] it was 0.82%; in assay [3], -1.18%.

Regarding `CSC1=NC(=Nc2ccccc2C)C2(CCC(C(C)(C)C)CC2)N1c1ccccc1Cl` (stereo unspecified), the inhibition in assay [1] is -1.03%; in assay [2], -3.95%; in assay [3], -2.88%.

For the compound `O=C(Cn1c(SCc2cccc(F)c2F)cc(=O)c2ccccc21)N(CCc1c[nH]cn1)Cc1ccc(-c2ccc(C(F)(F)F)cc2)cc1`, the inhibition came to 4.17% in assay [1], 5.15% in assay [2] and 2.52% in assay [3].

By inhibition is commonly meant the change of the read-out against control, counted positive when it falls.

The values are drawn from ChEMBL document CHEMBL3433997, “St. Jude Leishmania screening dataset” (2016).
